# Counter-ions that a name gives are not always drawn.
# Tested on: Danio rerio larvae Tg(actc1b:ZsGreen-LC3), 3 dpf
# Test: LC3 puncta relative area vs vehicle, with NH4Cl (autophagic flux) (log2 fold change); higher = more autophagy
# Settings: 10 µM; treatment time 16 h; NH4Cl: + 100 mM, 4 h
# Method: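 Transgenic Tg(actc1b:ZsGreen-map1lc3) zebrafish larvae (2 dpf) were treated for 16 h with Tocris library compounds at 10 µM (n = 12 larvae per compound). Skeletal-muscle LC3 puncta area relative to body area was measured by high-content confocal imaging before and after 4 h of 100 mM NH4Cl (autophagic flux), normalised to vehicle (DMSO), and reported as log2 fold change.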
row,Compound,LC3 puncta (log2)
1,Cc1noc(NS(=O)(=O)c2ccc(N)cc2)c1C [Sulfisoxazole],0.483
2,CC(=O)N[C@@H](CC(=O)N[C@@H](CCC(=O)O)C(=O)O)C(=O)O [Spaglumic acid],0.103
3,NC(=O)OCC(COC(N)=O)c1ccccc1 [Felbamate],-0.777
4,O=C(O)c1cccnc1C(=O)O [Quinolinic acid],0.453
5,N[C@H](C(=O)O)c1cc(O)cc(O)c1,0.736
6,O=C(/C=C/c1ccc(O)c(O)c1)O[C@H](Cc1ccc(O)c(O)c1)C(=O)O [Rosmarinic acid],0.0251
7,CC(C(O)c1ccc(O)cc1)N1CCC(Cc2ccccc2)CC1 (stereo not given) [Ifenprodil hemitartrate],0.445
8,CCc1nc(N)nc(N)c1-c1ccc(Cl)cc1 [Pyrimethamine],0.578
9,CC[C@@H]1C(=O)OC[C@@H]1Cc1cncn1C [Pilocarpine hydrochloride],0.652
10,CCCCCCN(CCCCCC)C(=O)Cc1c(-c2ccc(F)cc2)[nH]c2ccccc12,0.295
11,c1ccc2nc(C3=NCCN3)cnc2c1 [BU 239 hydrochloride],0.0532
12,O=C(O)C1=CCCNC1 [Guvacine hydrochloride],0.136
13,CC(C)Oc1ccc2c(=O)c3cc(C(=O)O)ccc3oc2c1,0.814
14,C1COC(NC(C2CC2)C2CC2)=N1 [Rilmenidine hemifumarate],0.305
15,CC(N)(Cc1ccc(O)c(O)c1)C(=O)O (stereo not given),0.209
16,CNCCCCOc1ccccc1Cc1ccccc1 [Bifemelane],0.532
17,O=C(NCCN1CCCCC1)c1ccc(I)cc1 [N-[2-(Piperidinylamino)ethyl]-4-iodobenzamide],0.448
18,CC1=NN(c2ccccc2)C(=O)C1 [Edaravone],0.405
19,COc1ccc(CCN(C)CCc2ccc(OC)c(OC)c2)cc1OC [YS-035 hydrochloride],0.374
20,Cc1ccc2c(c1)c1c3n2CCNC3CCC1 (stereo not given) [Pirlindole mesylate],0.527

row,Compound,LC3 puncta (log2)
1,CC(CCCCC(=O)Nc1ccc(C(F)(F)F)cc1)NCCc1cnc[nH]1 (stereo not given) [HTMT dimaleate],0.469
2,CC(C)(Oc1ccc(Cl)cc1)C(=O)O [Clofibric acid],0.77
3,N[C@@H](CSS(=O)(=O)O)C(=O)O [S-Sulfo-L-cysteine sodium salt],0.324
4,C=C1C(=O)O[C@H]2[C@H]1CC/C(C)=C/CC[C@@]1(C)O[C@@H]21 [Parthenolide],0.46
5,Nc1cc(N2CCCCC2)nc(N)[n+]1[O-] [Minoxidil],0.501
6,CC(C)(C)NC[C@H](O)COc1nsnc1N1CCOCC1 [(S)-Timolol maleate],0.785
7,O=C(O)c1cc(=O)c2ccccc2[nH]1 [Kynurenic acid],-0.156
8,CC(C)[C@H]1CC[C@H](C(=O)N[C@H](Cc2ccccc2)C(=O)O)CC1 [Nateglinide],0.54
9,COc1ccc2[nH]c(-c3ccccc3)c(CCNC(C)=O)c2c1 [2-Phenylmelatonin],0.594
10,CCCCCCN(CCCCCC)C(=O)Cc1c(-c2ccc(Cl)cc2)[nH]c2ccc(Cl)cc12,0.58
11,"O=C(O)c1cc(=O)c2c(Cl)cc(Cl)cc2[nH]1 [5,7-Dichlorokynurenic acid]",0.00257
12,CC(C)NC[C@H](O)COc1cccc2ccccc12 [(S)-(-)-Propranolol hydrochloride],1.09
13,CCN(CC)CCOc1ccc(Cc2ccccc2)cc1 [DPPE fumarate],0.857
14,c1ccc2sc(N3CCN(Cc4ccc5c(c4)OCO5)CC3)nc2c1 [2-[1-(4-Piperonyl)piperazinyl]benzothiazole],0.593
15,O=C1CC2(CCCC2)CC(=O)N1CCNCC1COc2ccccc2O1 (stereo not given),0.515
16,"Cc1ccc(OCC(O)C(C)NC(C)C)c2c1CCC2 (stereo not given) [ICI 118,551 hydrochloride]",0.592
17,NC(N)=Nc1ccc(Cl)cc1 [4-Chlorophenylguanidine hydrochloride],0.148
18,N[C@@H](C(=O)O)c1ccc(O)c(C(=O)O)c1 [(R)-3-Carboxy-4-hydroxyphenylglycine],0.421
19,CN(C)CCCCSC(=N)N,0.383
20,CC#CCOC(=O)C1=CCCN(C)C1 [Arecaidine but-2-ynyl ester tosylate],0.452

# Source: the supplement of paper PMC12532568
